Experimental data as given in PubChem BioAssay AID651871 (Sanford-Burnham Center for Chemical Genomics, 2012).

Tested on: H9c2
Assay: cardiomyocyte survival under oxidative or metabolic stress – cell-based, panel, H9c2 and HL-1, ATP luminescence, set 2, SAR follow-up (AID 651871);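 also: cells exposed to stressor for 2 h before ATP readout; reference of the scale not given here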
Conditions: H9c2/HL-1 cardiomyocytes, 2-deoxyglucose stress, with 2-deoxyglucose, run 4, at 39.5 µM (top of the series)

COc1ccc2c(c1OC)C(=O)N1c3ccccc3C(=O)N(Cc3cccc(Cl)c3Cl)C21 (stereo unspecified)
activity (protection/inhibition): 71%
